In PubChem BioAssay AID488922 (Johns Hopkins Ion Channel Center, 2010):
In all, about 310,000 compounds went through this assay and about 3,800 (1.2%) were called active.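 The calls were made as follows: active = ratio B-score over 3 SD below the library mean, with starting fluorescence within 5 SD of its mean; inactive = the rest, inconclusive results apart.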 Only a selection was taken, and actives are over-represented in it overall.

These compounds were tested against Potassium channel subfamily K member 9 (Homo sapiens) (UniProt Q9NPC2) (assay: KCNK9 potassium channel inhibitors, primary screen, HEK293 cells, thallium flux (AID 488922;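 as to B-score: negative B-score means less thallium flux so channel inhibition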)). Details: HEK293 KCNK9, FluxOR thallium flux fluorescence, at 10 µM; stronger effect = lower value.
Potassium channel subfamily K member 9 (Homo sapiens), sequence (Q9NPC2 whole entry, looked up): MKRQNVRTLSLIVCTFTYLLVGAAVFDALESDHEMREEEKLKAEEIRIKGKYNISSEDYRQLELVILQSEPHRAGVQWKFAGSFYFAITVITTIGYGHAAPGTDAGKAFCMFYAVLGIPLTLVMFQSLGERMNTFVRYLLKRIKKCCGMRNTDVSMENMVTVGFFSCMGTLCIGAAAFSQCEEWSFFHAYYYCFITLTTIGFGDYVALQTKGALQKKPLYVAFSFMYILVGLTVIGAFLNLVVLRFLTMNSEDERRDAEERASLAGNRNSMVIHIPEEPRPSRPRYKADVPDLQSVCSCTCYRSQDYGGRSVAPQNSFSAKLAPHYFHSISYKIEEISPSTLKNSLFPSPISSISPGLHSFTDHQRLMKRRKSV

Row | Compound | B-score
1 | Cc1nn(CC(=O)Nc2nc3ccccc3s2)c(C)c1[N+](=O)[O-] | -10.4 (active)
2 | COc1ccc(-c2nc(N)ncc2-c2ccc(Cl)cc2)c(O)c1 | inactive
3 | Cc1ccc(-n2ncc3c(Nc4cccc(C(=O)O)c4)ncnc32)cc1 | inactive
4 | O=C(Nc1ccccc1Cl)Nc1cccc2cccnc12 | inactive
5 | O=C(Nc1ccc(F)cc1)C1CCCN(S(=O)(=O)c2ccc(-n3cnnn3)cc2)C1 (stereo not drawn) | inactive
6 | COc1cc(C(=S)N2CCOCC2)cc(OC)c1OC(=O)c1cc([N+](=O)[O-])cc([N+](=O)[O-])c1 | inactive
7 | CC(C)C(=O)Nc1cccc(NC(=S)NC(=O)C(c2ccccc2)c2ccccc2)c1 | -14.9 (active)
8 | CC(C)Cc1nnc(NC(=O)CN2C(=O)NC3(CCCCC3)C2=O)s1 | inactive
9 | CN(CC(=O)Nc1ccc(F)cc1)CC(=O)Nc1ccc(Cl)c(S(=O)(=O)N2CCOCC2)c1 | inactive
10 | C=CCN(N=Nc1cccc([N+](=O)[O-])c1)c1cccc([N+](=O)[O-])c1 | -11.2 (active)
11 | Cc1cccc2cc(CN(Cc3nnnn3Cc3ccccc3)C3CCCC3)c(=O)[nH]c12 | -11.5 (active)
12 | CCOc1ccc(/C=N/NC(=O)C(C)Sc2ccccn2)cc1OCC (stereo not drawn) | inactive
13 | Cc1cc(C)c2[nH]c(=O)c(C(c3nnnn3Cc3ccc4c(c3)OCO4)N3CCCC3)cc2c1 (stereo not drawn) | inactive
14 | CN(C)N=Nc1ccc2nc[nH]c2c1 | inactive
15 | Cc1nc(N2CCN(c3ccccn3)CC2)c2c(C)c(C(=O)Nc3ccc(F)cc3)sc2n1 | inactive
16 | O=C(Cc1ccc(F)cc1)N1CCN=C1SCc1cccc([N+](=O)[O-])c1 | inactive
17 | O=C1/C(=C/c2cccs2)CCC1C1CCCC1 (stereo not drawn) | inactive
18 | CCCCc1cc(=O)oc2c(C)c(OCC(=O)N3CCC(C(N)=O)CC3)ccc12 | inactive
19 | COc1ccc(-c2c(C(C)=O)c(C)nc3sc4c(=O)n(-c5ccc(C)cc5)nnc4c23)cc1 | inactive
20 | Cn1nc(-c2ccccc2)c(CO)c1Sc1ccccc1 | inactive
21 | Cc1ccnc(NC(=O)Cn2ccc([N+](=O)[O-])n2)c1 | inactive
22 | c1ccc(C2c3[nH]c4ccccc4c3CCN2Cc2cccn2-c2cccnc2)nc1 (stereo not drawn) | inactive

Row | Compound | B-score
23 | FC(F)(F)c1cc(-c2cccs2)nc(NCc2ccco2)n1 | inactive
24 | CC1Cc2ccccc2N1S(=O)(=O)c1c(N)n(C)c(=O)n(C)c1=O (stereo not drawn) | inactive
25 | O=C(OCCOCn1cc(Br)c(=O)[nH]c1=O)c1ccccc1 | inactive
26 | COc1ccc(C(C)C)cc1S(=O)(=O)Nc1ncn[nH]1 | inactive
27 | Fc1ccc(/C=N/Nc2nc(-c3cccnc3)nc3ccccc23)cc1 | inactive
28 | Cc1ccc(C(=O)Nc2ccc(C)c(S(=O)(=O)N(C)C)c2)s1 | inactive
29 | CC(C)CC(=O)Nc1ccc(Cc2ccncc2)cc1 | inactive
30 | Oc1ccc(/C=N/Nc2nc(-c3ccccc3F)nc3ccccc23)c(O)c1 | -10.4 (active)
31 | O=C(c1ccc(CSc2ccccc2)cc1)N1CCCCCC1 | inactive
32 | CC(=O)c1ccccc1OCc1ccc(C(=O)c2ccccc2)cc1 | -6.64 (active)
33 | O=C(Nn1c(SCc2ccc([N+](=O)[O-])cc2)nc2ccccc2c1=O)c1ccc(F)cc1 | -8.82 (active)
34 | COC(=O)c1cc(NC2c3ccccc3C(=O)N2c2ccc(Cl)cn2)cc(C(=O)OC)c1 (stereo not drawn) | -8.59 (active)
35 | Cc1nc(N2CCN(c3ccccn3)CC2)c2c(C)c(C(=O)Nc3ccc(F)c(Cl)c3)sc2n1 | -10.3 (active)
36 | COc1ccccc1C1C(C#N)=C(N)Oc2c1c(-c1ccccc1)nn2-c1ccccc1 (stereo not drawn) | inactive
37 | Cc1ccccc1C(=O)Nc1ccccc1NC(=O)c1ccccc1C | inactive
38 | Fc1ccc2c(c1)C(c1cccnc1)=NNC(c1cccs1)=N2 | inactive
39 | Cc1c(/C=N\NC(=O)c2cc3ccccc3o2)c2ccccc2n1C | -6.85 (active)
40 | CCOC(=O)N1CCC(N(CCOC)C(=O)Nc2ccc(C)c(C)c2)CC1 | inactive
41 | Cc1ccc2cccc(OCCCOc3ccccc3CO)c2n1 | inactive
42 | CC(=O)Nc1ccc(OCCC[n+]2cccc(C(=O)[O-])c2)cc1 | inactive
43 | Cc1csc(=Nc2ccccc2)n1CCO | inactive
44 | CCCn1c(C(O)c2cc(OC)ccc2OC)nc2ccccc21 (stereo not drawn) | inactive

Row | Compound | B-score
45 | COCCCn1c(SCC(=O)Nc2oc(C)c3c(C)n[nH]c(=O)c23)nc2sc3c(c2c1=O)CCC3 | inactive
46 | Cc1ccc(C2NC(C(=O)O)CS2)cc1 (stereo not drawn) | inactive
47 | Cc1c(C(C)(C)O)[nH]c2ccc(C#N)cc12 | inactive
48 | CCCn1c(=N)n(CC(=O)c2ccc(Cl)c(Cl)c2)c2ccccc21 | -7.8 (active)
49 | CCCCC(CC)CNC(=O)C(=O)C1C(=O)Nc2ccccc21 (stereo not drawn) | inactive
50 | CCc1ccccc1NC(=O)/C(=C/c1ccccc1)c1ccccc1 | -8.86 (active)
51 | Cc1ccc(C(=O)N(CC(=O)NC2CCCC2)c2ccc(F)cc2)s1 | inactive
52 | COc1ccc(-c2noc(COc3ccc(Cl)c(C)c3)n2)cc1 | inactive
53 | Cc1ccc(N/N=C2\COC(C)(C)CC2=O)cc1 | inactive
54 | O=S(=O)(Nc1ccccc1Br)c1cccs1 | inactive
55 | CCOc1ccc(C(=O)CCN2CCOCC2)cc1 | inactive
56 | c1ccc(C2CNCc3c2ccc2ccccc32)cc1 (stereo not drawn) | inactive
57 | Cc1ccc(CN(C(=O)c2sc3ccccc3c2Cl)C2CCS(=O)(=O)C2)cc1 (stereo not drawn) | -7.41 (active)
58 | COc1ccc(C(=O)CSc2nc(C)cc(C)n2)cc1[N+](=O)[O-] | inactive
59 | COc1ccccc1NC(=O)C1=C(C)Nc2nc3ccccc3n2C1c1cccs1 (stereo not drawn) | inactive
60 | O=C(Cn1nc([N+](=O)[O-])nc1Br)NC1CCCCC1 | inactive
61 | Cc1ccc(OCc2nc3ccccc3n2C)cc1 | inactive
62 | COC(=O)c1cn(CC(=O)NCc2cccs2)c2ccccc12 | inactive
63 | Brc1ccc(C2CC(c3ccccc3)=Nc3ccccc3N2)cc1 (stereo not drawn) | -9.6 (active)
64 | Cc1ccc(S(=O)(=O)N2CCC(C(=O)NCCC3=CCCCC3)CC2)cc1C | inactive
65 | O=C(N/N=C/c1c[nH]c2ccccc12)c1cc2ccccc2o1 | inactive
66 | O=C(CCc1nnc2ccc(NCc3ccccc3Cl)nn12)NCC1CCN(C2CCCC2)C1 (stereo not drawn) | inactive

Row | Compound | B-score
67 | COc1ccc(C2CC(c3cccs3)=NN2c2ccc(F)cc2)cc1OC (stereo not drawn) | -7.88 (active)
68 | CN(CCC(=O)Nc1cc(S(=O)(=O)N(C)C)ccc1Cl)CC(=O)Nc1ccc(F)cc1 | -12.2 (active)
69 | CC(=O)Nc1ccc(S(=O)(=O)N2CCC(NC(=O)c3ccccc3)CC2)cc1 | inactive
70 | C[C@H](NC(=O)C1CC(=O)N(c2ccc3c(c2)OCO3)C1)C(=O)NCc1ccco1 (stereo partly drawn) | inactive
71 | O=C(CSc1ncn[nH]1)NCc1ccc2c(c1)OCO2 | inactive
72 | COc1ccc(S(=O)(=O)N2CCN(C(=O)N(C)C)C2C)cc1 (stereo not drawn) | inactive
73 | O=C(/C=C/Sc1ncn[nH]1)c1ccc(Cl)cc1 | inactive
74 | O=[N+]([O-])/C=C/c1ccc2c(ccn2Cc2ccccc2)c1 | -9.63 (active)
75 | CCOC(=O)/C(=N\Nc1cc(Cl)ccc1Cl)N1CCN(C)CC1 | inactive
76 | COc1cccc(CNS(=O)(=O)c2ccc3c(c2)N(C(C)=O)CCS3)c1 | inactive
77 | COc1ccc(C2CC(c3cccs3)=NN2c2ccccc2)cc1 (stereo not drawn) | -11.3 (active)
78 | COc1ccccc1C1SCCN1C(=O)c1ccc([N+](=O)[O-])cc1 (stereo not drawn) | inactive
79 | CCOC(=O)CSc1nc2c(c(=O)n(C)c(=O)n2C)n1Cc1ccccc1F | inactive
80 | COC(=O)CSc1nc2ccccc2c(=O)n1Cc1ccccc1 | inactive
81 | COc1ccc(S(=O)(=O)NCCc2c[nH]c3ccccc23)cc1OC | inactive
82 | Cc1ccc(NC(=O)NC(=O)c2ccccc2)cc1F | inactive
83 | Cc1cccc(CC(=O)N2CCN=C2SCc2ccc([N+](=O)[O-])cc2)c1 | inactive
84 | Cn1c(=O)n(C)c2cc(C(=O)Nc3ccc(Br)cc3)ccc21 | inactive
85 | CCC1=NN(C(=O)Cc2ccc([N+](=O)[O-])cc2)C(O)(c2ccc(Br)cc2)C1 (stereo not drawn) | -9.93 (active)
86 | N#Cc1ccc(C(c2nnnn2CCc2ccccc2)N2CCCCCC2)cc1 (stereo not drawn) | -7.47 (active)
87 | COCCN(Cc1nc(-c2ccc(C(F)(F)F)cc2)no1)C(C)C | inactive
88 | CCCC1NC(=S)NC(C)=C1C(C)=O (stereo not drawn) | inactive

Row | Compound | B-score
89 | O=S(=O)(NC1CCCCC1N1CCCCC1)c1ccc(Cl)cc1 (stereo not drawn) | inactive
90 | Brc1ccc(-c2csc(N/N=C/c3ccc4c(c3)OCO4)n2)cc1 | inactive
91 | Cc1ccc(OCC(=O)Nc2ccc(NC(=O)c3cccs3)cc2)c(C)c1 | inactive
92 | CN(Cc1ccccn1)Cc1nc(-c2ccc(Cl)cc2)no1 | inactive
93 | CC1=C(C(=O)OCc2ccccc2)C(c2ccco2)n2ncnc2N1 (stereo not drawn) | inactive
94 | CCOC(=O)Cc1cc(=O)[nH]c(=O)[nH]1 | -8.45 (active)
95 | COC(=O)c1ccc(C(NC(=O)OCc2ccccc2)/C(F)=C/[C@@H](C)C(=O)O)cc1 (stereo partly drawn) | inactive
96 | CNC1(c2nnnn2-c2c(C)cccc2C)CCOC(C)(C)C1 (stereo not drawn) | inactive
97 | O=c1oc2ccccc2cc1-c1csc(Nc2ccc(O)cc2)n1 | inactive
98 | Clc1ccc(-c2ncc3ccccn23)c(Cl)c1 | inactive
99 | O=C(CCNC(=O)c1ccc(Br)cc1)Nc1cccc(S(=O)(=O)N2CCCCC2)c1 | inactive
100 | O=C(CN1CCN(c2ccc(F)cc2)CC1)Nc1ccccc1 | inactive
101 | CC(C)(C)c1ccc(C(=O)NCc2ccco2)cc1 | inactive
102 | Cc1ccc(C(=O)OCC(=O)N2CC(C)CC(C)C2)cc1S(=O)(=O)N1CCCCC1 (stereo not drawn) | inactive
103 | Cc1ccc(C)c(NC(=O)CSc2nc3c(oc4ccccc43)c(=O)n2-c2ccccc2)c1 | -7.91 (active)
104 | CCn1c(Cc2cccs2)nnc1SCC(=O)c1ccc(C)cc1 | inactive
105 | Cc1nc2nc(SCC(=O)Nc3cccc(F)c3)[nH]c2cc1Br | inactive
106 | CCC(C)C(=O)Nc1ccccc1N1CCN(c2ccc(F)cc2)CC1 (stereo not drawn) | inactive
107 | Cc1cc(C)nc(NS(=O)(=O)c2ccc(N3C(=O)C4CCCCC4C3=O)cc2)n1 (stereo not drawn) | inactive
108 | COc1cc(-c2n[nH]c(=S)n2Cc2ccccc2)cc(OC)c1OC | inactive
